Hit rate of the full screen: of about 310,000 compounds, about 14,000 (4.5%) showed an effect of 50% or more. Effects have a minus sign here. What follows is part of a selection rich in strong results, with near analogues and random picks from the rest.
biological target: human ether-à-go-go-related gene (hERG) potassium channel (human, UniProt Q12809); test: primary screen, population patch clamp on CHO cells stably expressing hERG; higher = less effect of the substance
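Also: peak tail current of the secondary pulse compared with the same well before compound.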

human ether-à-go-go-related gene (hERG) potassium channel, sequence (Q12809 whole entry, looked up): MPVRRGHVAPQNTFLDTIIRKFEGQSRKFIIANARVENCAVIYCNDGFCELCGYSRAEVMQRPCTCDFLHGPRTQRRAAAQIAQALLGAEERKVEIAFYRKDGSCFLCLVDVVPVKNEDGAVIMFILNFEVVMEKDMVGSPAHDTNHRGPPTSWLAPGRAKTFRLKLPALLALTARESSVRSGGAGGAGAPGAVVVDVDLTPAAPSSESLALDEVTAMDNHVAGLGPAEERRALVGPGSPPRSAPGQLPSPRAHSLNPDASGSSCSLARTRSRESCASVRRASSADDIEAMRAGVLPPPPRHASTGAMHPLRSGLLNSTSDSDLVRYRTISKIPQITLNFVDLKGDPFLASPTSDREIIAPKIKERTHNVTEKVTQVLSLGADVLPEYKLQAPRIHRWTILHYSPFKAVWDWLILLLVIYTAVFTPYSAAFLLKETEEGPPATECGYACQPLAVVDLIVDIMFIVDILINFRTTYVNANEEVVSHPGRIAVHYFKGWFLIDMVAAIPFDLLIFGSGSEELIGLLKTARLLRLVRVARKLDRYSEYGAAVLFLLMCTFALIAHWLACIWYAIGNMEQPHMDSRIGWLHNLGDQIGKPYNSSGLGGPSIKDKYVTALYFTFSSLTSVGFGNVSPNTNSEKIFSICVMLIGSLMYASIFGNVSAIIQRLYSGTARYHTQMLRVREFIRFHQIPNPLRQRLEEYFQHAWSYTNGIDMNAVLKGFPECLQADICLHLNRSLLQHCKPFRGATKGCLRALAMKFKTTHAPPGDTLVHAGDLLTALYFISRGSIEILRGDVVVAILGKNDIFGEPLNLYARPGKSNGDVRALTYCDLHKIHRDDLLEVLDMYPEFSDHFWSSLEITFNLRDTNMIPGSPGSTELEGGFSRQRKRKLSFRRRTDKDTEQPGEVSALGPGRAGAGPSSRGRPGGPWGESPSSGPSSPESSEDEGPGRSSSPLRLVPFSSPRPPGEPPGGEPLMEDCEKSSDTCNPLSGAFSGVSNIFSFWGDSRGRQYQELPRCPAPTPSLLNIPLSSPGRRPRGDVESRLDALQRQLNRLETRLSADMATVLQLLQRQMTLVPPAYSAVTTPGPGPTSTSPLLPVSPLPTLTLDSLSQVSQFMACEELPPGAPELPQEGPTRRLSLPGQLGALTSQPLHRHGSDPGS

| SMILES | hERG current change (%, negative = inhibition) at 10uM [%] |
| --- | --- |
| CCCOC(=O)Nc1ccccc1C(N)=O | 4.61 |
| C=CCSc1nnc2nc3c(nn12)c1cc(C)ccc1n3CC=C | -55.1 |
| O=c1[nH]c2ccccc2n1CCCOc1ccccc1 | 4.34 |
| O=C(NCCc1cccnc1)C1CCC(=O)N(CCc2cccc(F)c2)C1 (stereo not shown) | 7.99 |
| COc1cccc(OC)c1OCCCCN1CCCCC1.O=C(O)C(=O)O | -2.55 |
| O=C(O)c1ccccc1C(=O)c1ccc2c(c1)N(Cc1cccc(F)c1)C(=O)CO2 | -18.1 |
| Cc1ccc(C(=O)NC(C)C2CC3CCC2C3)cc1 (stereo not shown) | 19.1 |
| COC(=O)C1=C(C(=O)OC)[C@@H]2N(Cc3ccccc3)c3ccccc3[C@@]23C[C@@H](C(=O)OC)N(C(=O)NC2CCCCC2)C3=N1 | -12.1 |
| COc1ccc([C@H]2CC(=O)C=C(c3ccnc4ccc(Cl)cc34)C2)cc1 | -57.6 |
| CCC1CCC2(CC1)NC(CO)(CO)CO2 (stereo not shown) | 8.52 |
| Cc1nc(N2CCN(C(=O)c3ccc(Cl)cc3)CC2)c(C#N)c2c1COC(C)(C)C2 | -60.8 |
| O=c1sc2ccccc2c(N2CCCC2)c1[N+](=O)[O-] | 6.33 |
| Cc1ccc([N+](=O)[O-])cc1S(=O)(=O)N1CCCC1 | 7.21 |
| Cc1cc(N2CCN(C(=O)Nc3ccccc3C#N)CC2)c2ccccc2n1 | -72.9 |
| Cc1ccc(C(=O)NC2CCN(C(=O)Nc3ccc(F)cc3)CC2)cc1 | 1.24 |
| C=CCNC(=S)NC(=O)c1ccc(C)c(Br)c1 | 3.39 |
| Cc1cccc(CCNC(=O)C2CCC(=O)N(Cc3ccc(Cl)cc3)C2)n1 (stereo not shown) | 5.05 |
| O=C(O)CCCCCn1c(SCC(=O)N2CCCC2)nc2ccsc2c1=O | 16.9 |
| CC1CN(CCc2ccccc2)c2nc3c(c(=O)[nH]c(=O)n3C)n2C1 (stereo not shown) | -35.9 |
| CC(=O)Nc1ccc(NC(=O)COC(=O)c2ccccc2SCC(=O)N2CCCC2)cc1 | 5.48 |

| SMILES | hERG current change (%, negative = inhibition) at 10uM [%] |
| --- | --- |
| COc1ccc(CNC(=O)C2(CC3CC(c4ccccc4)=NO3)CCN(C(=O)CCCCCBr)CC2)cc1 (stereo not shown) | -76.9 |
| COCCn1c(=O)c2c(nc3n2CC(C)CN3Cc2ccccc2)n(C)c1=O (stereo not shown) | -47.6 |
| COc1ccc2ccccc2c1C1CC(=O)N2CN(C)CSC2=C1C#N (stereo not shown) | 12.7 |
| COc1ccc(Cn2c(SCc3ccc(C)cc3)nc3cc(OC)c(OC)cc3c2=N)cc1Cl | 14.6 |
| O=C(c1ccc([N+](=O)[O-])cc1)N1CCN(C(=O)c2cccnc2)CC1 | -15.7 |
| c1ccc(CSc2nnc3ccc(-c4ccncc4)nn23)cc1 | -58.3 |
| CC(CCc1ccc(O)cc1)NCCC(c1ccccc1)c1ccccc1 (stereo not shown) | -76.1 |
| COc1ccc(C2CC(c3cccs3)=NN2C(=O)CSc2nc3ccccc3s2)cc1 (stereo not shown) | -6.91 |
| Cc1nc(NC2CCCCC2)c2nnn(Cc3ccccc3Cl)c2n1 | 8.09 |
| CCOC(=O)C1C(=O)CC(C)(O)C(C(=O)OCC)C1c1ccc([N+](=O)[O-])cc1 (stereo not shown) | -8.06 |
| O=C1C=CC(=O)N1c1ccc(I)cc1Cl | 18.9 |
| CC1(C)CC(NC(=O)c2ccc(Cl)cc2Cl)CC(C)(C)N1 | 2.81 |
| Cc1csc(SC(C)C(=O)Nc2ccc3c(c2)OCCO3)n1 (stereo not shown) | 6.25 |
| O=C(NCC(O)c1ccc([N+](=O)[O-])cc1)c1cccc(S(=O)(=O)N2CCCC2)c1 (stereo not shown) | -66.8 |
| COc1ccc(NS(=O)(=O)c2cccc(NC(=O)C3=NN(c4ccccc4)C(=O)CC3)c2)cc1 | -35.1 |
| Cc1cc(N2CCN(c3ccccc3)CC2)n2nnnc2n1 | -3.56 |
| FC(F)(F)c1cccc(Cc2noc(CN3CCCCC3c3ccccn3)n2)c1 (stereo not shown) | -8.11 |
| CCNC(=O)COc1ccc(S(=O)(=O)Nc2ccccc2)cc1 | -1.85 |
| CCc1ccccc1N/N=C(/C)c1c(O)cc(C)oc1=O | -1.91 |
| CCc1nc(N2CCN(C(=O)c3ccccc3)CC2)c(C#N)c2c1COC(C)(C)C2 | -46.5 |

| SMILES | hERG current change (%, negative = inhibition) at 10uM [%] |
| --- | --- |
| COc1ccc(C2CC(c3cccs3)=NN2C(=O)CSc2nc(=O)n3ccccc3n2)cc1 (stereo not shown) | -57.5 |
| CCOc1ccc(C(=O)NC(=S)NCCCN2CCOCC2)cc1 | -50.1 |
| Cc1ccccc1CS(=O)(=O)Cc1ccc(C(=O)NCCCN2CC(C)CC(C)C2)o1 (stereo not shown) | -36.1 |
| N#Cc1c(F)cccc1N1CCN(Cc2ccc3c(c2)OCO3)CC1 | -81.3 |
| COc1ccc(C(=O)N/C(=C\c2ccccc2)C(=O)Nc2ccccc2C(=O)O)cc1 | 11.3 |
| CCn1c(=S)ccc2ccc(OC)cc21 | -0.453 |
| COc1ccc(CCC(=O)N2CCCC(Nc3ccc(OC)cc3)C2)cc1 (stereo not shown) | -6.96 |
| CCOc1cc(/C=N/NC(=O)CSc2cccc3cccnc23)ccc1O | 9.6 |
| CCN(CCNC(=O)C1CCN(Cc2nc(-c3ccc(Cl)cc3)oc2C)CC1)c1ccccc1 | -65.9 |
| O=C(Nc1cccc(F)c1)N1C2CCC1CC(O)(c1cccnc1)C2 (stereo not shown) | 24.1 |
| COc1cc(C2NC(=O)CCC2[N+](=O)[O-])cc(OC)c1OC (stereo not shown) | 29.6 |
| c1ccc2c(Nc3nc4c(s3)CCCC4)cccc2c1 | 2.23 |
| COc1ccc(C(=O)NCC(=O)OCC(=O)Nc2cc([N+](=O)[O-])ccc2F)cc1 | -23.4 |
| CC(Oc1ccccc1)C(=O)N1CCN(c2ccc(N3CCCCC3)nn2)CC1 (stereo not shown) | -28.5 |
| CCOc1ccc(S(=O)(=O)N2CCOCC2)cc1NS(=O)(=O)c1ccc(OC)c([N+](=O)[O-])c1 | -41.7 |
| CCCS(=O)(=O)N1CCCC(C(=O)NCCCN(C)c2ccccc2)C1 (stereo not shown) | 5.82 |
| O=C(NCCOc1ccccc1)c1cc2ccccc2o1 | -2.6 |
| CCCc1[nH]n(-c2nc3ccccc3s2)c(=O)c1C=NCCCN(CC)CC | -75.9 |

Source: publication PMC4336329 (PLoS ONE, 2015)
